Data reported in PubChem BioAssay (NCI).
The panel holds about 83,000 compounds, 20% with a hit somewhere; the sample as a whole holds those more often.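 The test compound was applied at a single concentration to cells in 96-well plates for 48 hours, and percent growth was recorded.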 Activity calls are given as the source filed them. How the source made its calls: active means growth percent below 10; inactive means the rest.

How the values were obtained:
Assay in all cases: NCI-60 one-dose screen, 48 h (100 = growth as untreated, 0 = no growth, -100 = all killed)
HCT-15 colon = settings: 10 µM unless noted
HT29 colon = settings: 10 µM unless noted
SNB-19 CNS = settings: 10 µM unless noted
U251 CNS = settings: 10 µM unless noted
PC-3 prostate = settings: 10 µM unless noted
SK-MEL-5 melanoma = settings: 10 µM unless noted
UACC-62 melanoma = settings: 10 µM unless noted
LOX IMVI melanoma = settings: 10 µM
SK-MEL-28 melanoma = settings: 10 µM unless noted
SK-MEL-2 melanoma = settings: 10 µM unless noted
EKVX NSCLC = settings: 10 µM unless noted
SN12C renal = settings: 10 µM unless noted
UO-31 renal = settings: 10 µM unless noted
TK-10 renal = settings: 10 µM unless noted
ACHN renal = settings: 10 µM unless noted
CAKI-1 renal = settings: 10 µM unless noted
A498 renal = settings: 10 µM unless noted
CCRF-CEM leukemia = settings: 10 µM unless noted
MOLT-4 leukemia = settings: 10 µM unless noted

Measured: growth

C=C1CCC2C3(C)COC(c4ccco4)OC3CCC2(C)C1CC(Sc1ccccc1)C1=CCOC1=O (stereo unspecified)
active: HCT-15 colon 3.97% | HT29 colon 8.59% | LOX IMVI melanoma -96.1% | CCRF-CEM leukemia 0.425%
inactive: SNB-19 CNS 86.2% | U251 CNS 31.9% | PC-3 prostate 50.2% | SK-MEL-5 melanoma 63.4% | UACC-62 melanoma 30.2% | SK-MEL-28 melanoma 56.1% | SK-MEL-2 melanoma 80% | EKVX NSCLC 105% | SN12C renal 21.4% | UO-31 renal 51.8% | TK-10 renal 123% | ACHN renal 70.3% | CAKI-1 renal 88.2% | A498 renal 137% | MOLT-4 leukemia 16.9%

CC1=C(C#N)C2=NNCC(c3ccccc3)=NN2C(c2ccccc2)=C1
inactive: HCT-15 colon 104% | HT29 colon 114% | SNB-19 CNS 97.3% | U251 CNS 96.2% | PC-3 prostate 106% | SK-MEL-5 melanoma 106% | UACC-62 melanoma 96% | LOX IMVI melanoma 109% | SK-MEL-28 melanoma 109% | SK-MEL-2 melanoma 113% | EKVX NSCLC 99.7% | SN12C renal 105% | UO-31 renal 91.2% | TK-10 renal 103% | ACHN renal 110% | CAKI-1 renal 99.8% | A498 renal 132% | CCRF-CEM leukemia 110% | MOLT-4 leukemia 114%

COc1ccc(-c2ccnc(SCc3cc4cc(OC)ccc4[nH]c3=O)n2)cc1
active: SK-MEL-5 melanoma -3.59% | CCRF-CEM leukemia 6.65% | MOLT-4 leukemia 4.45%
inactive: HCT-15 colon 10.5% | HT29 colon 19.9% | SNB-19 CNS 36.3% | U251 CNS 22.7% | PC-3 prostate 23.8% | UACC-62 melanoma 16.4% | LOX IMVI melanoma 18.7% | SK-MEL-28 melanoma 36.5% | SK-MEL-2 melanoma 12.8% | EKVX NSCLC 34% | SN12C renal 14.7% | UO-31 renal 21.1% | TK-10 renal 36.8% | ACHN renal 33.6% | CAKI-1 renal 38.8% | A498 renal 79.6%

C=C1CC[C@@H]2[C@]3(C)COC(c4cn[nH]c4-c4cccc(Cl)c4)O[C@@H]3CC[C@@]2(C)[C@@H]1C/C=C1/C(=O)OCC1O (stereo partly specified)
active: HCT-15 colon -59.2% | HT29 colon 0.309% | SNB-19 CNS 5.54% | U251 CNS -85.8% | PC-3 prostate -0.106% | SK-MEL-5 melanoma -79.6% | UACC-62 melanoma -86.9% | LOX IMVI melanoma -100% | SK-MEL-28 melanoma -76.6% | SK-MEL-2 melanoma -23.7% | EKVX NSCLC 8.03% | SN12C renal -69.6% | UO-31 renal -94.4% | TK-10 renal 3.28% | ACHN renal -87.4% | CCRF-CEM leukemia -14.9%
inactive: CAKI-1 renal 32.6% | A498 renal 151% | MOLT-4 leukemia 12.7%

N/C(=N\N=C\c1ccc([N+](=O)[O-])cc1)c1c(N)nc(=S)[nH]c1-c1ccc(Cl)cc1Cl
inactive: HCT-15 colon 103% | HT29 colon 116% | SNB-19 CNS 74.9% | U251 CNS 67% | PC-3 prostate 96.8% | SK-MEL-5 melanoma 104% | UACC-62 melanoma 84.7% | LOX IMVI melanoma 96.5% | SK-MEL-28 melanoma 113% | SK-MEL-2 melanoma 93.4% | EKVX NSCLC 98.9% | SN12C renal 96.1% | UO-31 renal 98.3% | ACHN renal 88.9% | CAKI-1 renal 78.9% | A498 renal 160% | CCRF-CEM leukemia 106% | MOLT-4 leukemia 94%

CCOC(=O)/C=C/c1cccc2c1C(=O)NC(C)(c1cc3cc(Cl)ccc3oc1=O)N2 (stereo unspecified)
active: SK-MEL-2 melanoma 7.1% | MOLT-4 leukemia 4.75%
inactive: HCT-15 colon 20.9% | HT29 colon 32.5% | SNB-19 CNS 33.8% | U251 CNS 33.9% | PC-3 prostate 17.4% | SK-MEL-5 melanoma 10.2% | UACC-62 melanoma 13.4% | LOX IMVI melanoma 22.2% | SK-MEL-28 melanoma 53.9% | EKVX NSCLC 31.8% | SN12C renal 31.5% | UO-31 renal 11.7% | TK-10 renal 46.2% | ACHN renal 10% | CAKI-1 renal 10.5% | A498 renal 30.3% | CCRF-CEM leukemia 37.4%

COc1ccc2c(c1)c(-c1cc3nc(-c4cn(C)c5ncc(Br)cc45)cc(N)n3n1)cn2C
inactive: A498 renal 86.8%
active: HCT-15 colon -48% | HT29 colon -88.5% | SNB-19 CNS -16.9% | U251 CNS -57.3% | PC-3 prostate -19.5% | SK-MEL-5 melanoma -88.1% | UACC-62 melanoma -82.2% | LOX IMVI melanoma -100% | SK-MEL-28 melanoma -92.8% | SK-MEL-2 melanoma -68.6% | EKVX NSCLC -51.6% | SN12C renal -75.3% | UO-31 renal -58.1% | TK-10 renal -40.8% | ACHN renal -92.3% | CAKI-1 renal -39.9% | CCRF-CEM leukemia -29.2% | MOLT-4 leukemia -43.6%

CC1(c2cc3cc(Cl)ccc3oc2=O)NC(=O)c2c(/C=C/C(=O)OC3CC4CCC3(C)C4(C)C)cccc2N1 (stereo unspecified)
inactive: HCT-15 colon 66.4% | HT29 colon 60.9% | SNB-19 CNS 52.9% | U251 CNS 52.5% | PC-3 prostate 25.7% | SK-MEL-5 melanoma 61.2% | UACC-62 melanoma 62.6% | LOX IMVI melanoma 78.9% | SK-MEL-28 melanoma 75.4% | SK-MEL-2 melanoma 53.7% | EKVX NSCLC 49.4% | SN12C renal 58.5% | UO-31 renal 42.8% | TK-10 renal 79.3% | ACHN renal 61.7% | CAKI-1 renal 59.6% | A498 renal 118% | CCRF-CEM leukemia 59.4% | MOLT-4 leukemia 21.2%
